Compound activity deposited in PubChem by National Center for Advancing Translational Sciences (NCATS).
D1 ag: human D1 receptor agonism; P21728; HEK293 T-REx D1 cells, calcium flux, agonist mode; activation, % at 2 µM; 360,000 compounds, 1% hits; in the data active = activation above about 30%; note: 0% is about no effect
Target sequence (P21728 whole entry, looked up): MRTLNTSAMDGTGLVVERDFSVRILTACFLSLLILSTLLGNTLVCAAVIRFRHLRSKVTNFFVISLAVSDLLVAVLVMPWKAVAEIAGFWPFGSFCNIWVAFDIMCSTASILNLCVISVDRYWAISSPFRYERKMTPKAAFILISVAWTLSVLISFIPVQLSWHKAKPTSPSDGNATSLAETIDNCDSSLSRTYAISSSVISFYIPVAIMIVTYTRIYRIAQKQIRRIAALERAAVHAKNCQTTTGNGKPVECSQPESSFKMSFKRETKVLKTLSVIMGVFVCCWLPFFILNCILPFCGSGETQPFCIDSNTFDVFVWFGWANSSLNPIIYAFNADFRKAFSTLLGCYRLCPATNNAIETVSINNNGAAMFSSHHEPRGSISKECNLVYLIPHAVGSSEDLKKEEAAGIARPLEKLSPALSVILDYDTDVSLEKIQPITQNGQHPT
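Tetracycline-induced HEK293 TREx D1 cells, force-coupled to calcium signalling, were dye-loaded with a no-wash calcium kit. Compound was pin-added after a 10 s baseline. Fluorescence was read kinetically at 1 cycle/s for 180 s, with calcium rises flagged as agonism.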
D1 potentiator: enhances dopamine response at the human D1 receptor; HEK293 TREx D1 cells, calcium flux, dopamine EC20 potentiation; potentiation, % at 10 µM; 360,000 compounds, 0.036% hits; P21728; in the data active = potentiation above about 30%; note: 0% is about no effect
D1 antag: antagonists of human D1 dopamine receptor | HEK293 TREx D1 cells, calcium flux, dopamine EC80; hits give low values | activity change, negative = inhibition, % at 10 µM | 360,000 compounds, 3.2% hits | AID 504652; in the data active = activity change below about -30%; note: % is set by controls: 0 for no effect and ±100 for the full control effect
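Using tetracycline-induced force-coupled D1 Hek293 cells and a calcium dye, signals were followed for 180 s after compound, then for 180 s after EC80 dopamine, to detect inhibitors.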
DRD3 agonist: activates the human D3 dopamine receptor | P35462 | D3R DiscoveRx beta-arrestin cells, luminescence, 90 min | max activation, % | 410,000 compounds, 0.58% hits | AID 652048; in the data active = max activation above about 30%; note: 0% is about no effect
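Agonist-mode cell screen: cells plated at 1500/well and incubated overnight at 37 °C, then exposed to library compounds for 90 min at 37 °C. Detection reagent was added for 30–60 min at room temperature, and luminescence was read.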
D3 antag: blocks the human D3 dopamine receptor; P35462; D3R cells, DiscoveRx beta-arrestin luminescence, antagonist mode; hits give low values; max response, negative = inhibition, %; 360,000 compounds, 2.5% hits; AID 652054; in the data active = max response below about -50%; inconclusive = no clear call, values can overlap the other calls; note: % is set by controls: 0 for no effect and ±100 for the full control effect
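Cells expressing the human receptor were seeded at 1500 cells/well, incubated overnight at 37 degrees C in 5% CO2, then exposed to library compounds with dopamine controls for 90 minutes at 37 degrees C before luminescent detection.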
An asterisk follows results filed as active; ? = inconclusive; nt = no result shown; ! = not confirmed by another sample. A selection: hits, their analogues and other compounds. The true share with any hit is near 6.1%.

SMILES | D1 ag | D1 potentiator | D1 antag | DRD3 agonist | D3 antag
CCOc1ccc(OCC)c(NS(=O)(=O)c2ccc3c(c2)CCCN3C(C)=O)c1 | 2 | -3 | -14 | -3 | nt
CC(=O)c1ccc(S(=O)(=O)Nc2ccc(-c3ccc(N4CCCCC4)nn3)cc2)cc1 | 6 | -3 | -14 | -4 | nt
Nc1nonc1-n1nnc(C(=O)N/N=C/c2cccc(Cl)c2)c1CSc1ccccc1 | 4 | -7 | 0 | 39* | 12
O=C(CN1CCN(Cc2ccc(Cl)cc2)C1=O)NCCCN1CCOCC1 | 2 | -8 | 4 | -1 | 0
Cc1ccc(C)c(Cn2nnc(C(=O)NCc3ccccc3)c2N)c1 | 41* | -1 | -6 | -17 | nt
O=S(=O)(Nc1ncccn1)c1ccc(NC(=S)Nc2ccc(Cl)cc2)cc1 | 8 | -1 | -8 | -1 | -8
CCCCCCN1CCN(C2CN(Cc3ccc(C)cc3)S(=O)(=O)C2)CC1 (configuration not stated) | nt | nt | nt | -10 | 0
O=C(c1ccco1)N1CCc2[nH]nc(-c3ccc(Cl)cc3)c2C1 | 3 | 1 | -30* | 3 | -15
Cc1ccc(NC(=O)COc2cccc(C)c2C)cc1S(=O)(=O)N1CCCCCC1 | 5 | 1 | 0 | 18 | -8
CCN(CC)C(=O)c1sc2c(c1C)c(=O)n(Cc1ccccc1)c(=O)n2CC(=O)Nc1ccc(OC)cc1 | 6 | 1 | -35* | 3 | nt
O=C(NCCC1=CCCCC1)c1[nH]c(C(F)(F)F)nc1-c1ccccc1 | nt | nt | nt | 112* | -6
CCOC(=O)C1CCN(Cc2cn[nH]c2-c2ccc(C)cc2)CC1 | 1 | 8 | 3 | -5 | 7
COC(=O)c1c(NC(=O)CS(=O)(=O)c2ccc(C)cc2)sc2c1CCCCC2 | 5 | -5 | -18 | -10 | nt
Cc1ccc(S(=O)(=O)N2CCN(C(=O)COC(=O)/C=C/c3ccccc3)CC2)c(C)c1 | 8 | -1 | -6 | 8 | 10
O=C(NCc1cc(Cl)cc(Cl)c1)c1ccc2sc([C@H]3C[C@H](O)[C@@H](CO)O3)nc2c1 | nt | nt | nt | 9 | -1
CC[C@@H](C)[C@H](NC(=O)OC(C)(C)C)c1nnc(S(=O)(=O)Cc2cc(C)ccc2C)o1 | 6 | -5 | -15 | -8 | -79*
COc1ccc(Nc2nc3ccccc3nc2NS(=O)(=O)c2cccs2)c(OC)c1 | 7 | -4 | -3 | -15 | -101*
CC1CCN(C(=O)CN2c3ccc(Br)cc3-c3ccccc3S2(=O)=O)CC1 | 6 | 0 | 4 | -5 | nt
O=C(CNC(=O)c1ccc(Br)o1)Nc1ccncc1 | 0 | -4 | -64* | 0 | 4
COC(=O)c1ccc(NC(=O)Cn2nc(C)c3ccccc3c2=O)cc1 | 12 | 0 | -9 | -5 | -21
COc1ccc(N2CCN(C(=O)c3cnc(SC)nc3C)CC2)cc1 | 0 | -1 | -63* | 4 | nt
CCCc1cc(=O)n2[nH]c(NCc3c(F)cccc3Cl)nc2n1 | 0 | -1 | -30*! | -1 | -7
CCOc1ccccc1NS(=O)(=O)c1c(-c2ccc(C)cc2)csc1C(=O)OC | 7 | -7 | 5 | -7 | nt
CNC(=O)c1nnsc1S(=O)(=O)c1ccc(Cl)cc1 | 4 | -6 | -8 | -19 | -110*
O=C(c1ccccc1)N1CCN(C(=O)c2ccccc2)C1c1ccccc1 | 0 | 3 | -3 | -6 | -51*
O=C(c1ccccc1)c1ccc(Sc2ccc([N+](=O)[O-])cc2)cc1 | 16 | -2 | -31* | 6 | -7
CSc1ccc(CN2CCC(C)(Oc3ccc(-n4ccnc4)cc3)C2)cc1 (configuration not stated) | nt | nt | nt | -22 | -97*
O=C(NCCN1CCCCC1)c1cc(OCC(F)(F)F)ccc1OCC(F)(F)F | 0 | -2 | 8 | 1 | -53*
O=C(NCc1ccccc1)c1cc2sccc2n1Cc1ccc(F)cc1 | 7 | -2 | 15 | -20 | nt
Cc1ccc(SCc2cc(-c3ccc(Cl)cc3)no2)cc1 | 36* | -2 | -4 | 0 | 15
